# Laboratory results taken from PubChem BioAssay.
# Active and inactive are the calls of the source.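 Rule for the calls, unless noted: active = visually confirmed hit in the image check and inhibition above 20%; inconclusive = visually confirmed hit but inhibition not above 20%; inactive = no visual hit in the image check.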
# Columns and labels:
# [1] = inhibitors of TNFa-induced NFkB p65 translocation, primary screen, imaging, HUVEC, MLSMR starter and 10KST1 sets (AID 438;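 active = inhibition above 20% together with a positive visual image hit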;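 note: compound added about 3h40 before a 20 min TNFalpha stimulation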;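 for inhibition: signal is the nuclear over cytoplasmic p65 intensity ratio per well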); settings: HUVEC TNFa-induced p65 nuclear translocation; cell count: measured here: nuclei count (cytotoxicity indicator), at 2.08 µM; inhibition: at 2 µM, stronger effect = higher value, 0% TNFa-plus-vehicle, 100% no-TNFa wells
# [2] = reduction of polyQ htt aggregates in cells – imaging, exon1htt(103Q)mCFP cells, high-content imaging, primary screen (AID 483;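 active = visual image review flags a hit and inhibition of aggregation exceeds 20%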;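 note: compound exposure lasted 3 days before fixation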;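 for nuclei count: percent of the per-plate median nuclei count of sample wells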); settings: exon1htt(103Q)mCFP cell line, aggregate imaging, at 2 µM; inhibition of aggregation: stronger effect = higher value; nuclei count: measured here: cell count, toxicity
# [3] = endothelial E-selectin expression blockers – imaging, HUVEC, immunofluorescence, MLSMR starter and 10KST1 sets, primary screen (AID 487); settings: HUVEC TNFalpha-induced E-selectin immunofluorescence imaging, at 2 µM; inhibition: stronger effect = higher value; nuclei count: measured here: cell number, toxicity;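 for inhibition: signal is fraction of cell area covered by stained E-selectin grains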;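 for nuclei count: 100% = median nuclei count of all wells on the same plate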
# [4] = target: Voltage-gated potassium channel subunit beta-2 (Rattus norvegicus) (UniProt P62483); assay: inhibitors of rat Kvbeta2 reductase activity – biochemical, NADPH fluorescence, primary screen (AID 622;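 active = fluorescence slope higher than the sample average by over 3 SD, cut at about -0.22 in these data, passing the limit was not always enough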;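 note: slope of raw intensity against log time taken from 70 to 1610 s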); settings: recombinant KvBeta, 4-cyanobenzaldehyde reduction, at 10 µM, stronger effect = higher value
# Chain of Voltage-gated potassium channel subunit beta-2 (Rattus norvegicus) (P62483 whole entry, looked up): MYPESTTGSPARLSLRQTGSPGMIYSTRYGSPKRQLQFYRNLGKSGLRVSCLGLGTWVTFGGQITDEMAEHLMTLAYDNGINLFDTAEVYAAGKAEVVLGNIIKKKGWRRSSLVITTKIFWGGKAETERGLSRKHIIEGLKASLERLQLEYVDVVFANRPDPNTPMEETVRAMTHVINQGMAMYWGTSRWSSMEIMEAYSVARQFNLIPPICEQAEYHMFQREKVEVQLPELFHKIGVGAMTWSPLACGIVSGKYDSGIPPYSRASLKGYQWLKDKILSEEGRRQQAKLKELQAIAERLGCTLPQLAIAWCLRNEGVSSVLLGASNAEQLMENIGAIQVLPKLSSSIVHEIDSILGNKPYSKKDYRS
# [5] = target: Voltage-gated potassium channel subunit beta-2 (Rattus norvegicus) (UniProt P62483); assay: enhancers of rat Kvbeta2 NADPH turnover – biochemical, NADPH fluorescence, primary screen (AID 623;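 active = NADPH fluorescence slope more negative than the mean of all samples by about 3 SD, 99.7% confidence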;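 note: fluorescence intensity change per second fitted from 20 to 320 s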); settings: Recombinant KvBeta, NADPH fluorescence decrease slope, 10 min; at 10 µM; stronger effect = lower value
# [6] = target: Alpha-2C adrenergic receptor (Homo sapiens) (UniProt P18825); assay: compounds altering alpha2C-coupled GIRK flux – cell-based, HEK293 alpha2C/GIRK1/2, thallium flux, primary screen (AID 624;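 active = fluorescence slope after compound addition differing from the mean of all screened samples at 99.7% confidence, in either direction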;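 note: slope of fluorescence ratio to pre-addition baseline per second over 15 to 24 s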); settings: thallium flux BTC fluorescence, at 10 µM, actives lie on both sides
# Chain of Alpha-2C adrenergic receptor (Homo sapiens) (P18825 whole entry, looked up): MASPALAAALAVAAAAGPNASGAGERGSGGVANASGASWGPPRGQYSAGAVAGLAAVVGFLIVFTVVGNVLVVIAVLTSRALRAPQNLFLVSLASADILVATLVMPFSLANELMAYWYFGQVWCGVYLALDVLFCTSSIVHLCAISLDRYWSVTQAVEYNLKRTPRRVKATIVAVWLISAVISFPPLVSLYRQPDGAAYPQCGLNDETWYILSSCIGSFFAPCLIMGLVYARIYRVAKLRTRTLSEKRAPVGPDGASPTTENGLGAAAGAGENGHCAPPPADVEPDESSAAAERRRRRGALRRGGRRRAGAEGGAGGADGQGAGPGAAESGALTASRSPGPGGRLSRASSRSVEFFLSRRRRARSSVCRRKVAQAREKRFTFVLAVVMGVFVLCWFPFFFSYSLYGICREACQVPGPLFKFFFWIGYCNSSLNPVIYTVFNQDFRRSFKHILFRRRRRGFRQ
# [7] = blockers of RIG-like receptor reporter activation – cell-based, Sendai virus stimulus, luciferase, 10K MLSCN set, TLR/RLR signaling modifier project, primary screen (AID 602276;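 active = inhibition at or above 50% at 10 µM; inactive = inhibition below 50%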;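 note: firefly luciferase from ISG56 promoter only with Renilla not read in this screen; 0% = Sendai virus plus DMSO and 100% = medium plus DMSO without virus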); settings: HEK293 RL24 IRF3 luciferase reporter, at 10 µM, stronger effect = higher value
# [8] = TLR3 IRF3 reporter activation blockers – cell-based, poly I:C stimulus, luciferase, 10K MLSCN set, primary screen (AID 602277;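 active = inhibition of the reporter signal at or above 50%; inactive = inhibition below 50%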); settings: HEK293-TLR3 RL24 IRF3 luciferase reporter, at 10 µM, stronger effect = higher value
SMILES,cell count [1],inhibition [1],inhibition of aggregation [2],nuclei count [2] [%],inhibition [3],nuclei count [3] [%],fluorescence slope [4],NADPH fluorescence slope [5],slope [6],inhibition [7],inhibition [8]
COc1ccc(NC(=O)CN(c2cc(C)cc(C)c2)S(=O)(=O)c2c(C)noc2C)cc1OC,753,-1.7% (inactive),-15.7% (inactive),116,-8.7% (inactive),117,-0.551 (inactive),-2.2e-05 (inactive),0.00583 (inactive),15.1% (inactive),38% (inactive)
CC(C)Cc1nnc(NC(=O)CCC(=O)N2CCOCC2)s1,597,8.1% (inactive),-2% (inactive),106,17.3% (inactive),102,-0.422 (inactive),-3.6e-05 (inactive),0.00514 (inactive),12.2% (inactive),10.8% (inactive)
CCOC(=O)N1CCC(N2C(=O)c3ccccc3C2Nc2ccc3c(C)cc(=O)oc3c2)CC1 (centres undefined),654,2.3% (inactive),-19.4% (inactive),101,-65.6% (inactive),121,-0.0451 (active),-9.7e-08 (inactive),0.00764 (inactive),14.2% (inactive),18% (inactive)
Cn1cc(-c2nc3ccccc3[nH]2)c2ccccc21,250,2.1% (inactive),33.7% (inactive),82.6,55.1% (inactive),83.3,-0.416 (inactive),-6e-05 (inactive),0.00369 (inactive),-9.53% (inactive),-51.2% (inactive)
O=C1c2ccccc2C(=O)N1CCCCN1CCN(CCCCN2C(=O)c3ccccc3C2=O)CC1,401,-3.5% (inactive),17.2% (inactive),2.4,-22.5% (inactive),86.8,-0.408 (inactive),-3.8e-05 (inactive),0.00409 (inactive),14.1% (inactive),10.6% (inactive)
CC1(C)OC(=O)C(=CNc2ccccc2F)C(=O)O1,604,-9.5% (inactive),29.9% (inactive),95.6,22.8% (inactive),96.8,-0.606 (inactive),-1.2e-05 (inactive),0.0057 (inactive),14.1% (inactive),28% (inactive)
Cc1ccc(C)c(/C(O)=C2\C(=O)C(=O)N(CCCN3CCOCC3)C2c2cccnc2)c1 (centres undefined),529,5.5% (inactive),-1.6% (inactive),109,-280% (inactive),127,-0.339 (inactive),-2.4e-06 (inactive),0.00619 (inactive),9.67% (inactive),21.1% (inactive)
O=C(CSc1nc(-c2ccco2)cc(C(F)(F)F)n1)NCCCn1ccnc1,674,-1.9% (inactive),2.9% (inactive),119,-43.1% (inactive),113,-0.537 (inactive),2.4e-05 (inactive),0.0076 (inactive),-4.59% (inactive),13.6% (inactive)
O=C(Cn1nc(Cc2ccncc2)c2ccccc2c1=O)N1CCc2ccccc2C1,726,-7.3% (inactive),-6.8% (inactive),103,-57.6% (inactive),122,-0.527 (inactive),-2.1e-05 (inactive),0.0064 (inactive),-3.59% (inactive),15.5% (inactive)
N#CC1=C(N)S[C@H](C(=O)C23CC4CC(CC(C4)C2)C3)[C@H]1c1ccncc1,297,2.4% (inactive),-16.4% (inactive),105,-10.8% (inactive),111,-0.482 (inactive),-1.6e-05 (inactive),0.0041 (inactive),11.9% (inactive),23.4% (inactive)
COC(=O)[C@H](C)NC(=O)NCc1ccc(F)cc1,589,-23.8% (inactive),24.3% (inactive),100,-131% (inactive),96.1,-0.622 (inactive),-1.3e-05 (inactive),0.00843 (inactive),6.37% (inactive),-35.7% (inactive)
CCOC(=O)C1CCCN(C(=O)c2ccc(CS(=O)(=O)c3ccc(Br)cc3)o2)C1 (centres undefined),509,-3% (inactive),-0.5% (inactive),108,-61.3% (inactive),111,-0.422 (inactive),-7.7e-05 (inactive),0.00523 (inactive),4.84% (inactive),25.8% (inactive)
Cc1nnc(SCC(=O)N2c3ccccc3CC2C)s1 (centres undefined),528,-31.1% (inactive),5.8% (inactive),55.7,-46.9% (inactive),136,-0.521 (inactive),-5.2e-05 (inactive),0.00417 (inactive),4.91% (inactive),-5.96% (inactive)
CCn1c(C)c(CCC(=O)O)c(=O)n2nc(-c3ccccc3OC)cc12,400,7.4% (inactive),0% (inactive),103,-121% (inactive),108,-0.548 (inactive),-1.2e-05 (inactive),0.00427 (inactive),-9.14% (inactive),2.68% (inactive)
